Experimental data taken from PubChem BioAssay AID430 (Sanford-Burnham Center for Chemical Genomics, 2006).
The campaign covered roughly 63,000 compounds. About 1,100 (1.7%) were called active. The sample as a whole holds a higher share of actives than the screen did. Measured potencies and affinities stand elsewhere. Unmarked numbers belong to inactive results. Cut-off read from the data, not from the text of the source: active = cytotoxicity above about 50%; inactive = the rest.

Assay: HPDE-C7 pancreatic duct cell viability loss – fluorescence, HTS (AID 430);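 note: cells exposed to compound for 48 hours before viability readout; 0% = vehicle and 100% = reference cytotoxic drug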
Details: HPDE-C7 pancreatic duct cells viability, at 10 µM, hits give high values

**Q.** Which cytotoxicity does the source give for `COC(=O)c1ccc2c(=O)n(CCCN3CCOCC3)c(=S)[nH]c2c1` here?
**A.** 2.7%

**Q.** With `COC(=O)C1=C(C)N(c2ccc(Cl)c(Cl)c2)C(=O)C1` as the molecule, how does the cytotoxicity read?
**A.** 84.2% (active)

**Q.** Which cytotoxicity does the source give for `COc1ccccc1NC(=O)C1=C(C)NC(SCC(=O)c2ccccc2)=C(C#N)C1c1ccco1` (centres undefined) here?
**A.** 33.9%

**Q.** For `CCc1nnc(NC(=O)c2ccc(S(=O)(=O)N(CC(C)C)CC(C)C)cc2)o1`, which cytotoxicity is on record?
**A.** 48.8%

**Q.** With `Cc1cccc(Nc2nc(-c3ccccn3)cs2)n1` as the molecule, how does the cytotoxicity read?
**A.** 0.3%

**Q.** Which cytotoxicity does the source give for `CCN(CC)c1ccc2cc(C(=O)Nc3ccccn3)c(=O)oc2c1` here?
**A.** 9.8%

**Q.** Which cytotoxicity does the source give for `Clc1ccc(-n2nnnc2-c2ccccc2)cc1` here?
**A.** -17.1%

**Q.** For `O=C(c1cccc(COc2ccc(Cl)cc2Cl)c1)N1CCN(c2ccccn2)CC1`, which cytotoxicity is on record?
**A.** 77.5% (active)

**Q.** With `COCc1nnc(NC(=O)c2ccc(S(=O)(=O)N3CCCCCC3)cc2)o1` as the molecule, how does the cytotoxicity read?
**A.** 3.2%

**Q.** With `CCCn1cc(S(=O)(=O)CC(=O)Nc2ccc(OCC)cc2)c2ccccc21` as the molecule, how does the cytotoxicity read?
**A.** -9.9%

**Q.** With `COc1ccc(CCN2C(=O)c3[nH]nc(-c4ccccc4O)c3C2c2cccc(O)c2)cc1OC` (centres undefined) as the molecule, how does the cytotoxicity read?
**A.** 66% (active)

**Q.** With `COC(=O)c1ccsc1NC(=O)c1ccc(Cl)s1` as the molecule, how does the cytotoxicity read?
**A.** -0.2%

**Q.** For `O=C(Cn1nnc(-c2cccc(C(F)(F)F)c2)n1)NC1CCCC1`, which cytotoxicity is on record?
**A.** 8.5%

**Q.** With `O=c1c2ccccc2c(/C=N/c2ncn[nH]2)c(O)n1Cc1ccccc1` as the molecule, how does the cytotoxicity read?
**A.** 5.2%

**Q.** With `Cc1ccc(CCNC(=O)c2nnn(-c3cc(C)cc(C)c3)c2N)cc1` as the molecule, how does the cytotoxicity read?
**A.** 3.4%

**Q.** With `COc1ccc(OC)c(CC(NC(C)=O)C(=O)NC2CCN(c3nc(C)cc(C)c3C#N)CC2)c1` (centres undefined) as the molecule, how does the cytotoxicity read?
**A.** -6.9%

**Q.** For `O=C(Nc1nc2ccccc2[nH]1)c1ccc(F)cc1`, which cytotoxicity is on record?
**A.** -12.8%

**Q.** For `CNc1cc(C)nc(-n2nc(C)cc2C)n1`, which cytotoxicity is on record?
**A.** -0.2%

**Q.** For `Cc1ccc2c(COn3nnc4ccc(S(=O)(=O)N(C)C)cc43)cc(=O)oc2c1C`, which cytotoxicity is on record?
**A.** -2.2%

**Q.** With `O=C(O)C1C2C=CC3(CN(Cc4ccccn4)C(=O)C13)O2` (centres undefined) as the molecule, how does the cytotoxicity read?
**A.** 63.6% (active)

**Q.** With `Oc1ccccc1-c1cc(C(F)(F)C(F)F)[nH]n1` as the molecule, how does the cytotoxicity read?
**A.** -15.5%

**Q.** With `COC(=O)c1ccccc1NC(=O)CSc1nnc(-c2cccc(NC(C)=O)c2)n1C` as the molecule, how does the cytotoxicity read?
**A.** 6.2%

**Q.** With `Cc1ccc(C(N)=O)cc1S(=O)(=O)Nc1cccc(C)c1C` as the molecule, how does the cytotoxicity read?
**A.** 18.4%

**Q.** With `CN1CCN(/C=C2\SC(=S)NC2=O)CC1` as the molecule, how does the cytotoxicity read?
**A.** -23.4%

**Q.** Which cytotoxicity does the source give for `CN(CC(=O)NC1CCCc2ccccc21)S(=O)(=O)c1ccc2c(c1)c(=O)n(C)c(=O)n2C` (centres undefined) here?
**A.** -10.5%

**Q.** For `C=CCn1c(SCC(=O)Nc2cccc(C(=O)OC)c2)nnc1C(C)NC(=O)c1cccs1` (centres undefined), which cytotoxicity is on record?
**A.** -5%

**Q.** Which cytotoxicity does the source give for `CCOC(=O)C1=C(c2ccccc2)Nc2ncnn2C1c1ccccn1` (centres undefined) here?
**A.** -3.2%

**Q.** Which cytotoxicity does the source give for `CCOc1ccccc1C1CC(=O)NC2=C1C(=O)CCC2` (centres undefined) here?
**A.** 30.3%

**Q.** With `COc1ccc(OCc2nc(N)nc(Nc3cccc(C)c3C)n2)cc1` as the molecule, how does the cytotoxicity read?
**A.** -10.3%

**Q.** Which cytotoxicity does the source give for `O=C1c2ccccc2C(=O)N1CCc1nc2ccccc2c(=O)n1CCCn1ccnc1` here?
**A.** -20.5%

**Q.** For `CCCCOc1ccc(S(=O)(=O)Nc2cc(OC)ccc2OC)cc1`, which cytotoxicity is on record?
**A.** 31.3%

**Q.** With `O=C(Nc1ccc(Cl)cn1)c1cccnc1` as the molecule, how does the cytotoxicity read?
**A.** 13%

**Q.** Which cytotoxicity does the source give for `CCOC(=O)c1sc(NC(=O)c2cc3c(C)nn(-c4ccccc4)c3s2)nc1C` here?
**A.** 4%

**Q.** With `C=CCc1cccc(/C=N/c2ncn[nH]2)c1O` as the molecule, how does the cytotoxicity read?
**A.** 4.1%

**Q.** For `Cc1ccccc1S(=O)(=O)Cc1ccc(C(=O)N2CCN(C3CCCCC3)CC2)o1`, which cytotoxicity is on record?
**A.** -7%

**Q.** With `CC(=O)c1cc2c(cc1NC(=O)c1cnc(C)cn1)OCO2` as the molecule, how does the cytotoxicity read?
**A.** 13.3%

**Q.** For `Cc1cc(NC(=O)CS(=O)(=O)c2cn(Cc3cccc(F)c3)c3ccccc23)no1`, which cytotoxicity is on record?
**A.** -2.5%

**Q.** For `O=C(c1cc(-c2ccncc2)nc2ccccc12)N1CCN(c2ccccn2)CC1`, which cytotoxicity is on record?
**A.** 56.1% (active)

**Q.** With `CC(C)c1nc(SCc2ccccn2)c2c(=O)n(C)c(=O)n(C)c2n1` as the molecule, how does the cytotoxicity read?
**A.** -2%

**Q.** Which cytotoxicity does the source give for `Cc1cc(C)n(S(=O)(=O)c2ccc3ccccc3c2)n1` here?
**A.** 28.5%

**Q.** With `Cc1sc2ncnc(SCc3ccco3)c2c1C` as the molecule, how does the cytotoxicity read?
**A.** -13.2%

**Q.** With `COc1ccccc1-c1nnc(SCC(=O)Nc2c(Cl)cccc2Cl)o1` as the molecule, how does the cytotoxicity read?
**A.** -1.3%

**Q.** Which cytotoxicity does the source give for `CCOc1ccc(-c2nc(-c3ccccc3C)no2)cc1` here?
**A.** 2.4%

**Q.** Which cytotoxicity does the source give for `COc1ccc(-c2noc(CCC(=O)N3CCN(c4cc(C)ccc4C)CC3)n2)cc1` here?
**A.** 11.6%

**Q.** With `Cc1ccc(-n2c(SCC(N)=O)nnc2-c2cccnc2)c(C)c1` as the molecule, how does the cytotoxicity read?
**A.** -1.8%

**Q.** For `CCCC(=O)N1CCN(c2ccc(C(=O)c3ccc(OC)c(Br)c3)cc2F)CC1`, which cytotoxicity is on record?
**A.** 58.1% (active)

**Q.** For `Cc1ccnc(SCC(=O)O)n1`, which cytotoxicity is on record?
**A.** -31.8%

**Q.** For `C=CCn1c(SCC(=O)NC2CCCCC2)nnc1-c1sc(N)nc1C`, which cytotoxicity is on record?
**A.** -10%

**Q.** Which cytotoxicity does the source give for `COc1ccc(-c2nnc(NC(=O)C(C)C)o2)cc1` here?
**A.** -7.7%

**Q.** With `N#C/C(C(=O)NCc1ccccc1)=C1\SC(CCO)C(=O)N1c1ccccc1` (centres undefined) as the molecule, how does the cytotoxicity read?
**A.** 10.7%

**Q.** For `Cc1cccc(Cc2c(C)nc3nc(SCC(=O)NCc4ccco4)nn3c2C)c1`, which cytotoxicity is on record?
**A.** 45.8%

**Q.** With `COc1cccc(-c2cc(C(=O)Nc3c(C)nn(Cc4ccccc4C)c3C)no2)c1` as the molecule, how does the cytotoxicity read?
**A.** -3.2%

**Q.** With `CN(C)CCCN1c2ccccc2CCc2ccc(Cl)cc21` as the molecule, how does the cytotoxicity read?
**A.** 31.8%

**Q.** For `Cc1cccc(-c2nnc3n2N=C(c2ccccc2Br)CS3)c1`, which cytotoxicity is on record?
**A.** 15%

**Q.** With `CCOC(=O)c1sc(NC(=O)c2c(C)nn(Cc3ccccc3)c2C)cc1C` as the molecule, how does the cytotoxicity read?
**A.** 72.7% (active)

**Q.** With `COc1ccc(C(=O)c2ccc(OC)c(N)c2)cc1N` as the molecule, how does the cytotoxicity read?
**A.** 78.9% (active)

**Q.** Which cytotoxicity does the source give for `Cc1ccc(-c2nsc3c(N4CCN(C(=O)c5ccco5)CC4)ncnc23)cc1` here?
**A.** -21.7%

**Q.** Which cytotoxicity does the source give for `COc1cc2[nH]c(=O)n(CCC(=O)N3CCN(c4cc(Cl)ccc4C)CC3)c(=O)c2cc1OC` here?
**A.** 63.8% (active)

**Q.** Which cytotoxicity does the source give for `CC(C)C[C@H](NC(=O)OC(C)(C)C)c1nnc(SCc2cccc(F)c2)o1` here?
**A.** -12%
